Test systems include NCI-H23 lung; NCI-H226 lung; NCI-H322M lung; HOP-62 NSCLC; NCI-H460 lung; HOP-92 NSCLC; NCI-H522 lung; A549/ATCC NSCLC; 786-0 renal; COLO 205 colon; DU-145 prostate; K-562 leukemia; MALME-3M melanoma; MDA-MB-231 breast; RXF 393 renal; SF-268 CNS; SF-295 CNS; SF-539 CNS; UACC-257 melanoma; M14 melanoma.
Holding throughout (assay): NCI-60 one-dose screen, 48 h (100 = growth as untreated, 0 = no growth, -100 = all killed)
What all share (conditions): 10 µM unless noted

About 83,000 compounds went through this panel and 20% of them were active in at least one assay; those are over-represented in the sample as a whole.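 Activity criterion: percent growth below 10, measured after cells in 96-well plates were exposed to a single compound concentration for 48 hours.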 A number with no mark means an inactive call. Calls of active or inactive are those of the source.

This note sets out measurements from PubChem BioAssay (NCI).

Take `CC1(C)[C@@H](O)CC[C@]2(C)[C@H]3CC[C@@H]4[C@H]5[C@H](c6cn(-c7ccccc7)nn6)CC[C@]5(CO)CC[C@@]4(C)[C@]3(C)CC[C@@H]12`: the growth in the test on NCI-H23 lung was 92.1%; in the test on NCI-H226 lung, 80.9%; in the test on NCI-H322M lung, 79.7%; in the test on HOP-62 NSCLC, 93.9%; with NCI-H460 lung, 78.4%; with HOP-92 NSCLC, 100%. The growth with NCI-H522 lung was 69.4%; in the test on A549/ATCC NSCLC, 74.5%; with 786-0 renal, 91.7%; with COLO 205 colon, 95.2%; with DU-145 prostate it was 95.4%; in the test on K-562 leukemia, 79.2%. Moreover, the growth with MALME-3M melanoma was 104%; with MDA-MB-231 breast, 84.3%; in the test with RXF 393 renal it was 65.3%; in the test on SF-268 CNS, 76.7%; in the test on SF-295 CNS, 86.5%; with SF-539 CNS it was 92.6%. For the same compound, the growth in the test with UACC-257 melanoma was 83.6%; in the test on M14 melanoma it was 90.5%.

Turning to `O=C1CS/C(=N/c2nnc(-c3ccc(O)cc3)s2)N1`, the growth with NCI-H23 lung was 90%; in the test with NCI-H226 lung, 105%; in the test on NCI-H322M lung, 110%; in the test on HOP-62 NSCLC it was 83.7%; in the test with NCI-H460 lung, 107%; in the test with HOP-92 NSCLC, 111%. Besides, the growth with NCI-H522 lung is 88.6%; in the test with A549/ATCC NSCLC, 89.9%; with 786-0 renal, 95%; in the test on COLO 205 colon it was 97.7%; with DU-145 prostate, 110%; in the test with K-562 leukemia, 95.6%. The growth is 101% in the test with MALME-3M melanoma; 109% in the test on MDA-MB-231 breast; 125% in the test with RXF 393 renal; 108% with SF-268 CNS; 93.9% in the test with SF-295 CNS; 102% in the test with SF-539 CNS. In addition, the growth in the test on UACC-257 melanoma is 100%; in the test on M14 melanoma it was 103%.

Take `Cc1nccc2c3ccc(OCc4cn(-c5ccc(Cl)cc5)nn4)cc3n(CC(C)C)c12`: the growth in the test on NCI-H23 lung was 14.1%; in the test on NCI-H226 lung it was 42%; in the test with NCI-H322M lung, 66.1%; in the test on HOP-62 NSCLC, 35.6%; in the test with NCI-H460 lung, 17%; with HOP-92 NSCLC it was 8.37% (active). Moreover, the growth with NCI-H522 lung is 1.04% (active); with A549/ATCC NSCLC, 30.7%; in the test on 786-0 renal, 2.68% (active); in the test on COLO 205 colon, -22.6% (active); in the test on DU-145 prostate it was 54.1%; in the test with K-562 leukemia, 8.22% (active). For the same compound, the growth is 0.392% (active) in the test on MALME-3M melanoma; 27.8% with MDA-MB-231 breast; 0.754% (active) in the test on RXF 393 renal; 57.3% in the test on SF-268 CNS; 15.4% with SF-295 CNS; 22.2% with SF-539 CNS. In addition, the growth in the test with UACC-257 melanoma was 4.16% (active); in the test with M14 melanoma, 23.2%.

Regarding `O=C1CCc2ccccc2N1`, the growth in the test on NCI-H23 lung is 99.4%; with NCI-H226 lung, 104%; with NCI-H322M lung it was 87.9%; in the test with HOP-62 NSCLC, 102%; in the test on NCI-H460 lung it was 110%; in the test on HOP-92 NSCLC, 101%. Besides, the growth in the test with NCI-H522 lung was 101%; with A549/ATCC NSCLC, 101%; with 786-0 renal, 101%; in the test on COLO 205 colon, 97.1%; in the test on DU-145 prostate, 103%; in the test on K-562 leukemia, 90.2%. In addition, the growth with MALME-3M melanoma is 88.5%; with MDA-MB-231 breast, 110%; in the test with RXF 393 renal it was 111%; in the test with SF-268 CNS it was 97.4%; in the test on SF-295 CNS it was 107%; in the test on SF-539 CNS it was 105%. Further, the results for the growth in the test on UACC-257 melanoma and in the test with M14 melanoma were 106% and 99.2%, respectively.

For `C=C1C(=O)O[C@H]2[C@H]1CC/C(COC(=O)/C=C/c1cccnc1)=C\CC[C@@]1(C)O[C@@H]21`, the growth with NCI-H23 lung is 56.2%; in the test on NCI-H226 lung it was 38.5%; in the test with NCI-H322M lung, 93.6%; in the test on HOP-62 NSCLC, 72.4%; in the test with NCI-H460 lung, 77.4%; with HOP-92 NSCLC, 19.1%. In addition, the growth with NCI-H522 lung was -43.5% (active); in the test with A549/ATCC NSCLC, 61.8%; with 786-0 renal, 2.95% (active); in the test on COLO 205 colon, -46% (active); with DU-145 prostate it was 13.1%; with K-562 leukemia, 6.99% (active). In addition, the growth is -35.9% (active) in the test with MALME-3M melanoma; 38.7% in the test on MDA-MB-231 breast; -9.04% (active) in the test with RXF 393 renal; 57.6% with SF-268 CNS; 84.4% with SF-295 CNS; 6.08% (active) with SF-539 CNS. Further, the growth in the test with UACC-257 melanoma was 28.9%; in the test on M14 melanoma, 26.3%.

For `COc1ccc(NC(=O)c2ccc(Nc3ncnc4[nH]c(C)c(C)c34)cc2)cc1`, the growth in the test with NCI-H23 lung is 102%; with NCI-H226 lung it was 106%; with NCI-H322M lung, 101%; in the test on HOP-62 NSCLC, 108%; in the test on NCI-H460 lung, 98.4%; in the test on HOP-92 NSCLC, 111%. The growth in the test with NCI-H522 lung is 97.4%; with A549/ATCC NSCLC, 94.8%; in the test with 786-0 renal it was 101%; with COLO 205 colon, 115%; with DU-145 prostate it was 107%; in the test on K-562 leukemia it was 105%. In addition, the growth with MALME-3M melanoma is 114%; in the test on MDA-MB-231 breast, 104%; with RXF 393 renal it was 105%; in the test on SF-268 CNS, 91.4%; with SF-295 CNS, 96.6%; in the test with SF-539 CNS it was 97.5%. Moreover, the growth was 101% in the test with UACC-257 melanoma and 110% in the test with M14 melanoma.

For `COC(=O)/C=C1\SC(=Nc2ccc(C(F)(F)F)cc2)N(CCc2c[nH]c3ccccc23)C1=O`, the growth in the test with NCI-H23 lung is -4.71% (active); in the test with NCI-H226 lung, -62.7% (active); in the test with NCI-H322M lung, -11% (active); in the test with HOP-62 NSCLC, -64.2% (active); in the test on NCI-H460 lung, -47.4% (active); in the test with HOP-92 NSCLC, -48.7% (active). Also, the growth is -65% (active) in the test with NCI-H522 lung; 3.32% (active) in the test with A549/ATCC NSCLC; -74.1% (active) in the test on 786-0 renal; -62.9% (active) with COLO 205 colon; -65.4% (active) with DU-145 prostate; -0.591% (active) in the test on K-562 leukemia. Also, the growth in the test with MALME-3M melanoma was -89.6% (active); in the test with MDA-MB-231 breast, -63.7% (active); with RXF 393 renal, -70.2% (active); in the test with SF-268 CNS it was -3.91% (active); in the test on SF-295 CNS, -81.4% (active); in the test with SF-539 CNS, -91.2% (active). Further, the values for the growth in the test on UACC-257 melanoma and with M14 melanoma were -50.3% (active) and -45.6% (active), respectively.

On to `COc1ccccc1C(=O)/C=C/c1cc2cccc(OC)c2[nH]c1=O`, for which the growth is -16.4% (active) with NCI-H23 lung; -22.1% (active) with NCI-H226 lung; 8.09% (active) with NCI-H322M lung; -8.85% (active) with HOP-62 NSCLC; -27.5% (active) with NCI-H460 lung; 10.6% with HOP-92 NSCLC. Besides, the growth is -72.7% (active) in the test on NCI-H522 lung; 21.4% in the test on A549/ATCC NSCLC; 9.27% (active) in the test on 786-0 renal; -49.7% (active) with COLO 205 colon; 16.5% in the test with DU-145 prostate; 5.33% (active) in the test on K-562 leukemia. Moreover, the growth with MALME-3M melanoma is -0.686% (active); in the test with MDA-MB-231 breast, -0.926% (active); with RXF 393 renal, -43.5% (active); in the test with SF-268 CNS, 2.36% (active); in the test on SF-295 CNS it was 14.1%; in the test with SF-539 CNS it was -10% (active). Besides, the growth with UACC-257 melanoma is 33.6%; in the test on M14 melanoma it was 9.63% (active).
